High-throughput results (PubChem BioAssay)
Sampled rows, rich in hits. Any-hit rate of the full collection: about 3%.
Nrf2 inh: Nrf2 pathway inhibition; hit rate 2.1% among 360,000; AID 504444; Potency, µM (doses to about 46 µM), most hits filed as inhibitors; A549 ARE-Fluc reporter, luciferase luminescence, 18-24 h; also: nearly all actives have a fitted effect of over 60% in size
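Reporter: ARE-Fluc in A549. Exposure: 18-24 h, 37 °C, 5% CO2, 5% FBS OPTI-MEM. Readouts: fluorescent cytotoxicity (CellTiter-Fluor), then luminescent Nrf2 signal after BugLite.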
Nrf2 activator: Nrf2 pathway activation; AREc32 ARE-luciferase reporter (MCF7-derived line), luminescence, 24 h; Potency, µM (series often up to 46.1 µM), usual class: activators; hit rate 0.31% among 410,000; AID 624171; also: nearly all actives have a fitted effect of over 65% in size
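Nrf2 activation is followed as ARE-luciferase induction in the AREc32 line after one day of compound treatment; luminescence is read with Steady-Glo.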
GALK inh: inhibitors of human galactokinase; P51570; Purified GALK, Kinase-Glo residual ATP luminescence; Potency, µM (highest dose often 57.5 µM), most hits filed as inhibitors; hit rate 0.007% among 270,000; AID 1868
Target sequence (P51570 whole entry, looked up): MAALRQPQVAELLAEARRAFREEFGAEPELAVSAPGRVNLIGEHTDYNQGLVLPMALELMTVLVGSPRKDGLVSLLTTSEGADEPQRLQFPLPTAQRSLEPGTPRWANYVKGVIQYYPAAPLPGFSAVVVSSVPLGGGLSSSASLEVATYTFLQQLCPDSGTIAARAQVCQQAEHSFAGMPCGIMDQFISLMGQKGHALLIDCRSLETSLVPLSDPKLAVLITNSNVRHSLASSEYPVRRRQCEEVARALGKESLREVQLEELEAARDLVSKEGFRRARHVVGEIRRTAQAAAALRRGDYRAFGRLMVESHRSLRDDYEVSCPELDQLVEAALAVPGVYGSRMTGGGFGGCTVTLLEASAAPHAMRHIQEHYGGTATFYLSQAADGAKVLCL
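Quantitative HTS: GALK 5 nM, ATP 35 uM, galactose 100 uM, 1 h room temperature, then luciferase-based ATP detection.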
A549 tox: A549 cytotoxicity, counter-screen for Nrf2 inhibitors; AID 504648; A549 ARE-Fluc cells, CellTiter-Fluor viability, 18-24 h; Potency, µM (series often up to 46 µM), usual class: inhibitors; hit rate 0.16% among 390,000
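Cytotoxicity counterscreen: CellTiter-Fluor fluorescence was measured in A549 ARE_Fluc cells after 18-24 h of compound exposure in a concentration series. The subsequent BugLite luminescent read reports ARE-luciferase activity.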
TrxR1 substrate: is turned over as a substrate by rat TrxR1; Potency, µM (top dose mostly 114 µM); hit rate 0.01% among 390,000; purified TrxR1 substrate turnover, NADPH consumption readout; AID 588456; O89049; also: nearly all actives have a fitted effect of over 50% in size
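Rat TrxR1, dispensed at 90 nM, was prereduced with 400 uM NADPH (final) for 5 min at ~22 deg C, then incubated with compound 15 min before 400 uM selenite. A first-read NADPH fluorescence drop versus no-compound background flagged substrates.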
rTrxR1 inhibitor: rat TrxR1 inhibition; O89049; recombinant rTrxR1, NADPH fluorescence consumption, selenite substrate; Potency, µM (top dose mostly 114 µM), most hits filed as inhibitors; hit rate 1% among 390,000; also: nearly all actives have a fitted effect of over 65% in size
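Rat TrxR1 (90 nM in the dispensed reagent) was pre-reduced with 400 uM NADPH for 5 min at room temperature, then incubated with compound for 15 min. After 400 uM selenite was added, NADPH fluorescence (Ex 340/Em 450 nm) was followed for 8 min.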
Hits are given with their value; ! = not confirmed by another sample; [ ] = another dose, or the depositor's remark. Calls follow the shape of the dose curve; as a rule, active = well fitted curve in the direction sought with a large enough effect; inconclusive = small, poorly fitted or top-dose-only effect, or another doubt; inactive = no such curve, though single readings can be large; an effect the other way counts as inactive or inconclusive.

What do the screens show for `C=Cc1ccc(Cn2c(C(=O)O)c(CNCc3ccc(F)cc3)c3ccc(C)cc32)cc1`?
Nrf2 inh: inactive; Nrf2 activator: inactive; A549 tox: inconclusive; TrxR1 substrate: inactive; rTrxR1 inhibitor: inactive

How did N#Cc1c(N)n(-c2cccc(Cl)c2)c2nc3ccccc3nc12 do in these assays?
Nrf2 inh: inactive; Nrf2 activator: inactive; A549 tox: inactive; TrxR1 substrate: inactive; rTrxR1 inhibitor: inactive

How did Cc1ccc2c(c1C)NC(=O)CC2c1ccc(Cl)cc1Cl (stereo not given) do in these assays?
Nrf2 inh: inactive; Nrf2 activator: inactive; A549 tox: inactive; TrxR1 substrate: inactive; rTrxR1 inhibitor: inactive

Results for CCOc1ccc(NC(=O)N2CCC(CN3CCc4ccccc4C3)CC2)cc1 ?
Nrf2 inh: inactive; Nrf2 activator: inactive; A549 tox: inactive; TrxR1 substrate: inactive; rTrxR1 inhibitor: inactive

How did O=C(OC(C(=O)Nc1ccc([N+](=O)[O-])cc1Br)c1ccccc1)c1ccccc1 (stereo not given) do in these assays?
Nrf2 inh: 23µM; Nrf2 activator: inactive; GALK inh: inactive; A549 tox: inactive; TrxR1 substrate: inactive; rTrxR1 inhibitor: inactive

What do the screens show for `O=C(Cc1ccc(S(=O)(=O)N2CCOCC2)s1)Nc1ccc(S(=O)(=O)N2CCCCC2)cc1`?
Nrf2 inh: 20.6µM; Nrf2 activator: inactive; A549 tox: inactive; TrxR1 substrate: inactive; rTrxR1 inhibitor: inactive

How did CN(Cc1ccc(F)cc1)C(=O)c1cccc(S(=O)(=O)N2CCN(c3ccc(F)cc3)CC2)c1 do in these assays?
Nrf2 inh: 18.4µM; Nrf2 activator: inactive; A549 tox: inactive; TrxR1 substrate: inactive; rTrxR1 inhibitor: inactive

Results for O=C(Nc1ccc(F)c(S(=O)(=O)N2CCOCC2)c1)C1CCCCC1 ?
Nrf2 inh: inactive; Nrf2 activator: inactive; A549 tox: inactive; TrxR1 substrate: inactive; rTrxR1 inhibitor: inactive

How did OC[C@H]1O[C@H](n2cnc3c(N[C@H]4CCC[C@@H]4O)ncnc32)[C@H](O)[C@@H]1O do in these assays?
TrxR1 substrate: inactive; rTrxR1 inhibitor: inactive

What do the screens show for `O=c1[nH]nc(SCCS(=O)(=O)c2ccc(F)cc2)n1-c1ccc2c(c1)OCCO2`?
Nrf2 inh: inactive; Nrf2 activator: 12.6µM; GALK inh: inactive; A549 tox: inactive; TrxR1 substrate: inactive; rTrxR1 inhibitor: inactive

Results for CCOC(=O)c1ccccc1NC(=O)c1sc2ncn(CC)c(=O)c2c1C ?
Nrf2 inh: inactive; Nrf2 activator: inactive; A549 tox: inactive; TrxR1 substrate: inactive; rTrxR1 inhibitor: inactive

How did C[C@]12CC[C@@H]3c4ccc(OC(=O)c5ccccc5)cc4CC[C@H]3[C@@H]1CC[C@@H]2O do in these assays?
Nrf2 inh: inconclusive; Nrf2 activator: inactive; A549 tox: inactive; TrxR1 substrate: inactive; rTrxR1 inhibitor: inactive

How did CCCC(=O)OCCNc1cc(Sc2nc3ccccc3[nH]2)c2nonc2c1[N+](=O)[O-] do in these assays?
Nrf2 inh: inactive; Nrf2 activator: inactive; GALK inh: inactive; A549 tox: inconclusive; TrxR1 substrate: inactive; rTrxR1 inhibitor: 1µM

How did CC(Cc1cccs1)NC(=S)Nc1ccc(Cl)c(Cl)c1 (stereo not given) do in these assays?
Nrf2 inh: inconclusive; Nrf2 activator: inactive; GALK inh: inactive; A549 tox: inactive; TrxR1 substrate: inactive; rTrxR1 inhibitor: inactive

What do the screens show for `CCSc1nnc(NC(=O)/C=C/c2ccco2)s1`?
Nrf2 inh: inconclusive; Nrf2 activator: inconclusive; GALK inh: inactive; A549 tox: inactive; TrxR1 substrate: inactive; rTrxR1 inhibitor: inconclusive

How did COc1ccc(CN(C2CC2)S(=O)(=O)c2ccccc2Br)cc1 do in these assays?
Nrf2 inh: 16.4µM; Nrf2 activator: inactive; A549 tox: inactive; TrxR1 substrate: inactive; rTrxR1 inhibitor: inactive

How did Cc1cc(Nc2cccc([N+](=O)[O-])c2)n2c(nc3ccccc32)c1C#N do in these assays?
Nrf2 inh: 10.3µM; Nrf2 activator: inactive; GALK inh: inactive; A549 tox: inconclusive; TrxR1 substrate: inactive; rTrxR1 inhibitor: inactive

Results for CCN(CC)CCN1C(=O)c2ccccc2NC1c1ccc(OC)c(COc2ccc(NC(C)=O)cc2)c1 (stereo not given) ?
Nrf2 inh: inactive; A549 tox: inactive; TrxR1 substrate: inactive; rTrxR1 inhibitor: inactive

What do the screens show for `Cc1ccc(CS(=O)(=O)c2ncc(Cl)c(C(=O)Nc3nnc(C(C)C)s3)n2)cc1`?
Nrf2 inh: 21µM!; Nrf2 activator: inactive; GALK inh: inactive; A549 tox: inconclusive; TrxR1 substrate: inactive; rTrxR1 inhibitor: 32µM

What do the screens show for `COc1ccc(-c2nc(NC(=O)C3CC(=O)N(c4ccc5c(c4)OCCO5)C3)sc2C)cc1` (stereo not given)?
Nrf2 inh: 14.6µM; Nrf2 activator: inactive; GALK inh: inactive; A549 tox: inconclusive; TrxR1 substrate: inactive; rTrxR1 inhibitor: inactive

What do the screens show for `O=C(CCc1ccccc1)NC(c1cccs1)c1cc(Cl)c2cccnc2c1O` (stereo not given)?
Nrf2 inh: 16µM; Nrf2 activator: inactive; GALK inh: inactive; A549 tox: inconclusive; TrxR1 substrate: inactive; rTrxR1 inhibitor: inactive

How did COc1ccc(Nc2ncnc3onc(-c4ccc(Cl)cc4)c23)cc1Cl do in these assays?
Nrf2 inh: inactive; Nrf2 activator: inactive; A549 tox: inactive; TrxR1 substrate: inactive; rTrxR1 inhibitor: inactive

What do the screens show for `CC(=O)Nc1ccc(-c2csc(NC(=O)Cc3ccccc3F)n2)cc1`?
Nrf2 inh: inconclusive; Nrf2 activator: inactive; GALK inh: inactive; A549 tox: inactive; TrxR1 substrate: inactive; rTrxR1 inhibitor: inactive

How did CCC(CC)C(=O)Nc1cccc(-c2cn3cccnc3n2)c1 do in these assays?
Nrf2 activator: inactive; A549 tox: inactive; TrxR1 substrate: inactive; rTrxR1 inhibitor: inactive

Results for Cc1occc1C(=O)N/N=C/C(Br)=C/c1ccccc1 ?
Nrf2 inh: inconclusive; Nrf2 activator: 16µM; GALK inh: inactive; A549 tox: inactive; TrxR1 substrate: inactive; rTrxR1 inhibitor: inactive

What do the screens show for `Cc1nn(-c2ccc(C(=O)N3CCN(S(=O)(=O)c4ccccc4C(F)(F)F)CC3)cc2)c(C)c1Cl`?
Nrf2 inh: inactive; Nrf2 activator: inactive; A549 tox: inactive; TrxR1 substrate: inactive; rTrxR1 inhibitor: inactive

How did COCCCN(Cc1ccco1)C(=O)c1cc2c(s1)-c1ccccc1OC2 do in these assays?
Nrf2 inh: 9.2µM; Nrf2 activator: inactive; A549 tox: inactive; TrxR1 substrate: inactive; rTrxR1 inhibitor: inactive

How did O=C(CSc1ccccc1)Nc1ccc(Cl)c(S(=O)(=O)N2CCOCC2)c1 do in these assays?
Nrf2 inh: 23.1µM; Nrf2 activator: inactive; A549 tox: inactive; TrxR1 substrate: inactive; rTrxR1 inhibitor: inactive

Results for CCNC(=O)C/C(C)=N/NC(=O)C12CC3CC(CC(C3)C1)C2 ?
Nrf2 inh: inactive; Nrf2 activator: inactive; A549 tox: inactive; TrxR1 substrate: inactive; rTrxR1 inhibitor: 25.1µM
